Screening data as filed in PubChem BioAssay.
Only a selection was taken, and hits are over-represented in it overall.
Tg IFNy HTS = T. gondii growth inhibition under IFN-gamma; activity change, negative = inhibition, % (no concentration beside the values); AID 1259416; Toxoplasma gondii growth in IFN-gamma-treated host cells; hits give low values; 69,000 compounds, 3.8% hits; in the data active = activity change below about -70%, passing the limit was not always enough;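 note: host cells are HeLa cells infected with Toxoplasma gondii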
Large screens that a line does not name were inactive; ! = a repeat was not active.

C[C@H]1CN([C@@H](C)CO)C(=O)c2cccc(NS(=O)(=O)c3ccc(F)cc3)c2O[C@H]1CN(C)Cc1ccc(Cl)c(Cl)c1	Tg IFNy HTS -78.4
FC(F)(F)c1cccc(NC(=S)Nc2csc(C(F)(F)F)c2-c2ccccc2)c1	Tg IFNy HTS -96.6
COc1ccc(N2CCCN(CC3CCN(C(=O)Cc4nonc4C)CC3)CC2)cc1	none
CCCN(CCC)S(=O)(=O)c1ccc(C(=O)ON=C2C3CC4CC(C3)CC2C4)cc1	Tg IFNy HTS -79.2
COCCN1C(=O)CCc2cc(NS(=O)(=O)Cc3ccccc3F)ccc21	none
CCc1ccccc1NC(=O)NCC(c1cccnc1)c1c[nH]c2ccccc12 (stereo unspecified)	none
O=C(NC1CCCC1)N1CC[C@H]2CN(Cc3ccc(Cl)cc3)S(=O)(=O)[C@@H]2CC1	Tg IFNy HTS -89
Fc1ccccc1CNc1nc(-c2nnc(-c3cccc(Cl)c3)o2)nc2ccccc12	Tg IFNy HTS -80
CC(C)Nc1nc(-c2nnc(-c3cccc(Cl)c3)o2)nc2ccccc12	none
CCCS(=O)(=O)c1ccc2nc(NC(=O)OC)[nH]c2c1	none
Cc1ccccc1-c1nc(Cn2ccn3nc(-c4cccs4)cc3c2=O)c(C)o1	none
O=C(CN1CCOCC1)Nc1ccc(Oc2ccccc2)cc1	none
COc1ccc(-c2cc(C(=O)Nc3ncc(-c4ccc(F)cc4)n3C)on2)cc1	none
CCO[C@H]1COC[C@@H]1NC(=O)C(=O)N1CCc2ccccc21	none
CCOc1ccccc1NC(=O)c1c(O)c2cccnc2n(-c2cccc(F)c2)c1=O	none
Cc1nn(Cc2ccccc2)c(C)c1CN1CCc2c(nc(-c3ccncc3)[nH]c2=O)C1	none
CN(C)C(=O)[C@@]12CCCN(c3ncccn3)[C@H]1CN(Cc1ccc(Cl)cc1)C2	none
COc1ccc(F)c(CN2CCCC(O)(CN(C)Cc3cnccn3)C2=O)c1 (stereo unspecified)	none
COc1cc(NC(=O)c2ccc(Cl)cc2Cl)ccc1-c1cc2ccccc2oc1=O	Tg IFNy HTS -85
COc1cc(C(=O)Nc2ccc(-c3nc(-c4ccccc4)co3)cc2)cc(OC)c1OC	none
O=S(=O)(c1ccccc1Cl)N1CCc2nc(-c3ccccc3)sc2C1	none
CC(=O)OCCSc1ccc(-c2ccc(SCCOC(C)=O)cc2)cc1	none
COCCNC(=O)c1c[nH]c2cc3c(cc2c1=O)OCCO3	none
Cc1ccc(NC(=O)c2nnn(Cc3nc(-c4ccc(Cl)cc4)oc3C)c2C)c(C)c1	none
CCSc1nsc(NC(=O)CN2CCC(Oc3cccc(F)c3)CC2)n1	none
CC1CC(N(C(=O)c2ccco2)c2ccccc2)c2ccccc2N1C(=O)c1ccco1 (stereo unspecified)	none
Cc1ccccc1-c1nc(Cn2ccn3nc(-c4ccccc4)cc3c2=O)c(C)o1	none
Cc1oc(-c2ccc(C(=O)NCCc3ccco3)cc2)nc1CN1CCc2ccccc21	none
COc1cc2c(cc1OC(C)C)[C@H](c1ccc(Cl)cc1)N(c1ccc(N(C)CC3CCC(N4CCN(C)C(=O)C4)CC3)cc1)C(=O)C2 (stereo partly specified)	Tg IFNy HTS -79
CCOCC1CN(C(=O)Cc2cccs2)Cc2cncn2C1 (stereo unspecified)	none
CCOC(=O)C12CC=CCN(S(C)(=O)=O)C1CCC2 (stereo unspecified)	none
CCn1c(C2CCN(C(=O)CCc3c[nH]c4ccccc34)CC2)nn(C)c1=O	none
O=C(NCc1ccccc1)c1nc2c(s1)CCN(C(=O)c1ccncc1)CC2	Tg IFNy HTS -74
CCC(Oc1cccc(C)c1)C(=O)Nc1nccs1 (stereo unspecified)	none
CCC(=O)Nc1cccc(C(=O)N2CCC[C@H]2CO)c1	none
Fc1ccc(N2CCCN(Cc3ccc4nonc4c3)CC2)cc1	none
CC(C)c1cc(C2CC(=O)Nc3c2cnn3Cc2ccccc2Cl)on1 (stereo unspecified)	none
FC(F)(F)c1cc2[nH]c(=S)[nH]c2cc1Cl	Tg IFNy HTS -93
Cc1ccc(C)c(OC(C)C(=O)N(C)Cc2nc3ccccc3[nH]2)c1 (stereo unspecified)	none
C=CCn1c(=O)c(C(=O)Nc2cc(F)ccc2C)c(O)c2ccccc21	none
O=c1[nH]c(=O)n([C@H]2C[C@H](O)[C@@H](CO)O2)cc1F	Tg IFNy HTS -93.9
Cc1ccc(C(=O)N2CCOCC3(CCC(Cn4cncn4)O3)C2)cn1 (stereo unspecified)	none
COc1ccc2oc(CNC(=O)C3CC(=O)N(CC(C)C)C3)nc2c1 (stereo unspecified)	none
COc1ccc(C)cc1NC(=O)N1CCC(c2nc(C(=O)N3CCCC3)c(C)o2)CC1	none
CCOC(=O)C1(NC(=O)c2cnc(CC)nc2)CCC1	none
Cc1ccccc1-c1nc(Cn2ccn3nc(-c4ccc(F)cc4)cc3c2=O)c(C)o1	none
CCOc1cccc(CN(Cc2ccccn2)C2CC2)c1	none
NC(=O)Nc1cc(-c2cccc(F)c2)sc1C(=O)N[C@H]1CCCNC1	Tg IFNy HTS -83.9
CC(C)(C)[C@@H](CO)NC(=O)CCC(=O)NC1CCCC1	none
Cc1ccc2c(CN3CCN(Cc4nc(-c5ccccc5)oc4C)CC3)cc(=O)oc2c1	none
Cc1ccc(-c2nc(Cn3nnc(C(=O)Nc4cccc(Cl)c4)c3C)c(C)o2)cc1	none
COc1cc(=O)[nH]c(SCC(=O)Nc2ccc(Cl)cn2)n1	none
CCCc1nc(NCc2cc(-c3ccc(F)cc3)on2)c2cnn(C)c2n1	none
CCOc1ccc2oc(=O)cc(CN3CCN(Cc4nc(-c5cccc(C)c5)oc4C)CC3)c2c1	none
O=C(NCC(c1cccnc1)c1c[nH]c2ccccc12)Nc1ccccc1C(F)(F)F (stereo unspecified)	none
Cc1ccc(-c2nc3c(s2)CN(C(=O)NCc2ccccc2)CC3)cc1	none
CC1(C)S[C@H]2[C@@H](NC(=O)[C@@H](NC(=O)N3CCN(S(C)(=O)=O)C3=O)c3ccccc3)C(=O)N2[C@@H]1C(=O)O	none
Fc1cccc(CNc2nc(-c3nnc(-c4ccccc4)o3)nc3ccccc23)c1	none
Cc1cc(=O)n(CC(=O)NCCN2C(=O)CSC2=O)c2ccccc12	none
Cc1cccc(C(=O)N2CCc3c([nH]c4ccccc34)C2c2ccc(Cl)cc2)c1 (stereo unspecified)	Tg IFNy HTS -104.2
CNC(=O)CN1CCC(Oc2cc3c(Nc4cccc(Cl)c4F)ncnc3cc2OC)CC1	none
OC[C@H]1O[C@@H](n2cnc3c(Nc4ccccc4)ncnc32)[C@H](O)[C@@H]1O	Tg IFNy HTS -83
Cc1cc(C)cc(OCC(=O)Nc2ccc(Br)cn2)c1	none
Cc1ccccc1N(Cc1nc(-c2ccc(OC(C)C)cc2)oc1C)S(=O)(=O)c1cccs1	none
Cn1c(Cc2ccsc2)nnc1SCC(=O)Nc1ccc2c(c1)OCCO2	none
Cc1nnnn1-c1ccc(CC(=O)N2CCCCC2CCN2CCCC2)cc1 (stereo unspecified)	none
COc1ccc([C@@H]2CN(S(C)(=O)=O)[C@H]3CCN(C(=O)c4cccnc4)C[C@@H]23)cc1	none
Cc1oc(-c2ccc(C(=O)Nc3ccc(Cl)cc3)cc2)nc1CN1CCN(c2ccccc2)CC1	none
CCOCC1c2c(cnn2CC2CC2)CCN1C(=O)c1ccoc1 (stereo unspecified)	none
C[C@H](CO)N1C[C@H](C)[C@@H](CN(C)C(=O)c2cc(-c3ccccc3)on2)OCc2cnnn2CCCC1=O	none
COc1cc2cc(C)c(SCC(=O)N3CC(=O)Nc4ccccc43)nc2cc1OC	none
c1coc(CN2CC[C@@H]3[C@H](CO[C@H]3CN3CCOCC3)C2)c1	none
Cc1nnc(-c2cccc(NS(=O)(=O)NCc3ccccc3)c2)s1	none
O=C(Cc1csc(Nc2ccccc2)n1)Nc1ccccc1	none
Nc1nc(Cl)nc2c1ncn2[C@@H]1O[C@H](CO)[C@@H](O)[C@H]1O	none
COc1ccc(CN2C[C@@H]3CCN(C(=O)c4ccn[nH]4)CC[C@H]3S2(=O)=O)cc1	none
O=C(Cn1ncc2c(N3CCOCC3)ncnc21)N1CCC2(CC1)OCCO2	none
Cc1oc(-c2cccs2)nc1-c1c(-c2ccccc2)ncn1CCCO	none
COCCN1C(=O)N(C2Cc3ccccc3C2)C(=O)C12CCN(C/C(C)=C/c1ccco1)CC2	none
